{
  "source": "PubChem BioAssay AID2528",
  "about": "(National Center for Advancing Translational Sciences (NCATS), 2010)",
  "note": "The campaign covered roughly 350,000 compounds. About 700 (0.2%) were called active. Entries that show only a call come without a potency. For the sample, actives were picked, then their nearest neighbours and some compounds at random. Unmarked numbers belong to inactive results. Calls follow the shape of the dose curve; as a rule, active = well fitted inhibition curve with a large enough effect; inconclusive = small, poorly fitted or top-dose-only effect; inactive = flat fitted curve, though single readings scatter. Potency is read from the fitted curve at half-maximal effect.",
  "data": [
    {"target": "RecQ-like DNA helicase BLM (Homo sapiens) (UniProt P54132)", "sequence (P54132 whole entry, looked up)": "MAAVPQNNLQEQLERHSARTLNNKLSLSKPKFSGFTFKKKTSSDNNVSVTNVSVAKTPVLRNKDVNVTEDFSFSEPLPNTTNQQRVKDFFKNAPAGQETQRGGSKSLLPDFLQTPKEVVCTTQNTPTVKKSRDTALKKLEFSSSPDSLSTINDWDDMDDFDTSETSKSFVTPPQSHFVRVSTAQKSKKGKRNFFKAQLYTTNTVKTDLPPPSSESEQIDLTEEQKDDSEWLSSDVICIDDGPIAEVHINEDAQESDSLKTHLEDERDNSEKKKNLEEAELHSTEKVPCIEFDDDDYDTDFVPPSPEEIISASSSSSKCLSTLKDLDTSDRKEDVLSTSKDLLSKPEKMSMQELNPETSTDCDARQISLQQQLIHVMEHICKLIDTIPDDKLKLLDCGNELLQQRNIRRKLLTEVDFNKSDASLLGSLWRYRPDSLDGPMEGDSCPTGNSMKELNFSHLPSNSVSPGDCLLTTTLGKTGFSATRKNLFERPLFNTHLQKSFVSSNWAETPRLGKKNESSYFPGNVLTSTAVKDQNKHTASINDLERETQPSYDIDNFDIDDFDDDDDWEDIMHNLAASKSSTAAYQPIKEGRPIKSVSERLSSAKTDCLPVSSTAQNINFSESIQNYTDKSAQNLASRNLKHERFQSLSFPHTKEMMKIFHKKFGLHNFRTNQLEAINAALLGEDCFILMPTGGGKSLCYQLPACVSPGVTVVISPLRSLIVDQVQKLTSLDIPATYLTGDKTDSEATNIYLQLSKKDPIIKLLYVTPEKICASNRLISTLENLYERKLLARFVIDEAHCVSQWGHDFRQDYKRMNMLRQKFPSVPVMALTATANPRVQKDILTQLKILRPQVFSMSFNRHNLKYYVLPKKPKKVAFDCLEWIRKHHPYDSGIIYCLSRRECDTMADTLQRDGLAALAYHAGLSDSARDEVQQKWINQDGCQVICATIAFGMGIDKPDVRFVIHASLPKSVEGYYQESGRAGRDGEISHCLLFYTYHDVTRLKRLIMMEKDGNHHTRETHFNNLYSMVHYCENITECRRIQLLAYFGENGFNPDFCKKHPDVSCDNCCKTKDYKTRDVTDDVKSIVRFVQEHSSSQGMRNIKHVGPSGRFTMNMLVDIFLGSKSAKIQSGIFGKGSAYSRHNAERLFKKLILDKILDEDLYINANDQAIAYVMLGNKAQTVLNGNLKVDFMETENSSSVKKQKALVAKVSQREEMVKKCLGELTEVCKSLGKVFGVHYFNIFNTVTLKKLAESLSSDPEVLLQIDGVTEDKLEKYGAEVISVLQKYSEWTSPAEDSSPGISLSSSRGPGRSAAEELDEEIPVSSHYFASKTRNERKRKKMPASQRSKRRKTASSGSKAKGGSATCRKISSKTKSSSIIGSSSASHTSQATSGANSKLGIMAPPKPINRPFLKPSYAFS", "assay": "qHTS Assay for Inhibitors of Bloom's syndrome helicase (BLM); also: nearly all actives have a fitted effect of over 35% in size", "conditions": "recombinant BLM DNA unwinding, fluorescence dequenching; series mostly up to 56.1 µM", "values": [
      {"smiles": "COc1ccc(NC(=O)COc2ccc(C(=O)OCC(=O)N(C)C3CCS(=O)(=O)C3)cc2OC)cc1", "note": "(stereo unspecified)", "Potency": "inactive"},
      {"smiles": "COC(=O)c1ccc(C(NC(=O)OCc2ccccc2)/C(C)=C/[C@@H](C)C(=O)NCc2cc(C)on2)cc1", "note": "(stereo partly specified)", "Potency": "inactive"},
      {"smiles": "COC(=O)C(C(=O)OC)[C@@H]1CCCC(=O)C1", "activity change, negative = inhibition": "-7.4% [at 12.4 µM]"},
      {"smiles": "Cc1ccc(NC(=O)CSc2nc(CSc3ccc(C)cc3)cc(=O)[nH]2)cc1", "Potency": "inactive"},
      {"smiles": "C[C@@H]1C[C@H]2[C@@H]3C[C@H](F)C4=CC(=O)C=C[C@@]4(C)[C@]3(F)[C@H](O)C[C@]2(C)[C@@]1(O)C(=O)CO", "Potency": "inactive"},
      {"smiles": "COC(=O)C1(C)C=CCN1C(=O)c1ccccc1", "note": "(stereo unspecified)", "Potency": "inactive"},
      {"smiles": "C[C@H]1CC[C@H](C(=O)O)N[C@@H]1c1ccc(C#Cc2ccccc2)cc1", "activity change, negative = inhibition": "6.21% [at 12.4 µM]"},
      {"smiles": "O=c1cc2nc(-c3ccccc3)nc(SCCOc3ccc(Cl)cc3)n2[nH]1", "Potency": "inactive"},
      {"smiles": "CCOc1ccc(OCC)c(NC(=O)CN(c2ccc(C)cc2)S(=O)(=O)c2c(C)n[nH]c2C)c1", "Potency": "inactive"},
      {"smiles": "CCOC(=O)c1c(C)[nH]c(C(=O)NCc2ccccc2OC)c1C", "Potency": "inactive"},
      {"smiles": "O=c1c(CCc2ccccc2)nc2cnc(N3CCNCC3)nc2n1Cc1cccs1", "Potency": "inactive"},
      {"smiles": "C#CCCCCCCCCCCCCCCCC(=O)O", "Potency": "inactive"},
      {"smiles": "CCCc1nc2c(c(=O)c3ccccc3n2C)c(=O)n1C1CCCCCC1", "Potency": "inactive"},
      {"smiles": "COc1cccc([C@@H]2Oc3ccc(Br)cc3C(=O)[C@H]2OC(=O)NCCc2ccc(OC)c(OC)c2)c1", "Potency": "inactive"},
      {"smiles": "Cc1ccc(-c2cc(C(F)(F)F)c(C#N)c(SCC(=O)Nc3ccccc3)n2)cc1", "Potency": "inactive"},
      {"smiles": "CCC(C)NC(=O)c1c(N)n(/N=C/c2cccs2)c2nc3ccccc3nc12", "note": "(stereo unspecified)", "Potency": "inactive"},
      {"smiles": "Clc1ccc(C(Cn2ccnc2)OCc2ccsc2Cl)c(Cl)c1", "note": "(stereo unspecified)", "Potency": "inactive"},
      {"smiles": "COc1ccc(Nc2ncc3c(n2)CCN(C(=O)OC(C)(C)C)C3)cc1", "Potency": "inactive"},
      {"smiles": "N#Cc1cccc(CS(=O)(=O)c2nnnn2-c2cc(C(F)(F)F)cc(C(F)(F)F)c2)c1", "Potency": "inactive"},
      {"smiles": "CCc1nn(CC(=O)NCC(C)c2ccccc2)c(=O)c2cc3occc3n12", "note": "(stereo unspecified)", "Potency": "inactive"},
      {"smiles": "CC(=O)OCC(=O)C1CCC2C3CCC4=CC(=O)CC[C@@]4(C)C3CC[C@]12C", "note": "(stereo partly specified)", "Potency": "inactive"},
      {"smiles": "COc1ccc(NC(=O)CSc2nc(N)c(-c3ccccc3)c(=O)[nH]2)cc1", "Potency": "inactive"},
      {"smiles": "CCOC(=O)C1CCCN(C(=O)Cn2ncc3c(C)n(Cc4ccc(F)cc4)c(C)c3c2=O)C1", "note": "(stereo unspecified)", "Potency": "inactive"},
      {"smiles": "O=C(NCc1cccs1)c1cc(-c2ccccn2)nc2ccc(Br)cc12", "Potency": "inactive"},
      {"smiles": "O=C(NC1CC(=O)N(c2ccc(F)cc2)C1)c1ccc(S(=O)(=O)N2CCCC2)cc1", "note": "(stereo unspecified)", "Potency": "inactive"},
      {"smiles": "Cc1ccc(C(=O)O)cc1-c1ccc(/C=C2\\SC(=O)N(CC(=O)Nc3ccc4c(c3)OCO4)C2=O)o1", "Potency": "25.1 µM (active)"},
      {"smiles": "CCOc1[nH]n(-c2ccc(Cl)cc2)c(=O)c1C=Nc1ccc(O)cc1", "Potency": "inactive"},
      {"smiles": "C=C1C(=CC=C2CCC[C@@]3(C)[C@@H]2CC[C@H]3[C@H](C)CCCC(C)C)C[C@@H](O)C[C@@H]1O", "Potency": "inactive"},
      {"smiles": "C=C1CCN(C(CC(C)C)C(=O)N2CCOCC2)S(=O)(=O)c2ccccc21", "note": "(stereo unspecified)", "Potency": "inactive"},
      {"smiles": "O=C(OCc1ccccc1)c1ccc(O)cc1", "Potency": "inactive"},
      {"smiles": "CN(C)c1cccc(C(=O)Nc2nc3ccc(S(=O)(=O)NC(C)(C)C)cc3s2)c1", "Potency": "inactive"},
      {"smiles": "CCCn1c(C)nc2c(NCCCCN(CC)CC)nc(C)nc21", "Potency": "inactive"},
      {"smiles": "Oc1ccc(N=Cc2c(O)ccc3ccccc23)cc1", "Potency": "31.6 µM (active)"},
      {"smiles": "O=C(c1cnccn1)N1CCC2(CCN(Cc3cc(C(F)(F)F)cc(C(F)(F)F)c3)CC2)CC1", "Potency": "inactive"},
      {"smiles": "Cc1noc(C)c1-c1ccc2ncnc(NCc3ccc4[nH]ccc4c3)c2c1", "Potency": "inactive"},
      {"smiles": "O=C(CCOc1ccccc1)N(Cc1cccnc1)c1nc2ccc(Cl)cc2s1", "Potency": "inactive"},
      {"smiles": "C=C1O[C@@](CO)(n2cnc3c(N)ncnc32)[C@H](O)[C@@H]1O", "Potency": "inactive"},
      {"smiles": "COC(=O)C1=C(C(=O)OC)[C@@H]2N(Cc3ccccc3)c3ccccc3[C@@]23C[C@@H](C(=O)OC)N(S(=O)(=O)c2ccc(C(F)(F)F)cc2)C3=N1", "activity change, negative = inhibition": "0.18% [at 12.4 µM]"},
      {"smiles": "COC(=O)C(C(=O)OC)[C@@H](NC=O)c1ccccc1", "Potency": "inactive"},
      {"smiles": "CN=C1S/C(=C\\c2ccc(Sc3ccc(Cl)cc3)o2)C(=O)N1C", "Potency": "inactive"},
      {"smiles": "O=c1cc(-c2ccc(O)cc2)oc2c(-c3cc(-c4cc(=O)c5c(O)cc(O)cc5o4)ccc3O)c(O)ccc12", "Potency": "inactive"},
      {"smiles": "O=C1/C(=C\\c2ccccc2Cl)SC(=S)N1CCC(=O)N1CCCc2ccccc21", "Potency": "inactive"},
      {"smiles": "Cc1cccc(CNc2ccnc(-c3cccnc3)n2)c1", "Potency": "inactive"},
      {"smiles": "O=C(c1ccncc1)N1CCC2(CCCN(C(c3ccccc3)c3ccccc3)C2)CC1", "Potency": "inactive"},
      {"smiles": "COc1ccc(OC)c2sc(N3CCN(C(=O)C4COc5ccccc5O4)CC3)nc12", "note": "(stereo unspecified)", "Potency": "inactive"},
      {"smiles": "COc1ccc(-c2nc3c(c(SCC(=O)Nc4ccc(C(=O)O)cc4)n2)Cc2ccccc2O3)cc1", "Potency": "7.08 µM (active)"},
      {"smiles": "Oc1ccc(N=Cc2sc3ccccc3c2Cl)cc1", "Potency": "20 µM (active)"},
      {"smiles": "O=C(N/N=C/C=C/c1ccco1)c1cccs1", "Potency": "22.4 µM (active)"},
      {"smiles": "CC(C)=CC1C(C(=O)O)C1(C)C", "note": "(stereo unspecified)", "Potency": "inactive"},
      {"smiles": "Oc1c(C(c2ccc(F)cc2)N2CCN(Cc3ccccc3)CC2)sc2nc(-c3ccco3)nn12", "note": "(stereo unspecified)", "Potency": "inactive"},
      {"smiles": "Cc1ccc(OCCCC(=O)Nc2ccc(S(=O)(=O)Nc3cc(C)nc(C)n3)cc2)cc1", "Potency": "inactive"},
      {"smiles": "COc1ccc(C(=O)N2CCC3(CCCN(C(c4ccccc4)c4ccccc4)C3)CC2)cc1", "Potency": "inactive"},
      {"smiles": "COc1ccccc1CNc1ncnc2ccc(-c3c(C)noc3C)cc12", "Potency": "inactive"},
      {"smiles": "COC(=O)[C@@]1(C)C=C[C@@H](Cc2ccccc2)N1C(C)=O", "Potency": "inactive"},
      {"smiles": "COc1c(O)c2c(=O)cc(OC)c3c4c(OC)cc(=O)c5c(O)c(OC)c6c(c(c1C[C@@](C)(O)[C@H]6C(C)=O)c23)c54", "Potency": "inactive"},
      {"smiles": "Nc1ncn(C2OC(CO)C(O)C2O)c(=O)n1", "note": "(stereo unspecified)", "Potency": "inactive"}
    ]}
  ]
}
